INS promoter inh: TRM-6 insulin promoter activity inhibition; AID 1273; TRM-6 cells (human fetal islet line), insulin promoter-eGFP reporter, imaging; reporter expression induced with tamoxifen; inhibition, % at 2 µM; 130,000 compounds, 0.9% hits;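 active means inhibition above the mean plus 3 SD, with well images judged a real hit on visual review, cut at about 60% in these data, passing the limit was not always enough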
Ins promoter up: MIN6 insulin promoter up-regulation. MIN6 insulin promoter-GFP reporter, high-content imaging; hits give high values. z-score at 5 µM. 190,000 compounds, 0.3% hits;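 active means z-score above 3 at 5 µM with at least 500 cells counted in the well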
Lmaj promast: reduces viability of Leishmania major promastigotes; AID 1063; inhibition, % at 10 µM; 200,000 compounds, 9% hits; resazurin fluorescence viability; in the data active means inhibition above about 50%;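 further: promastigotes grown with compound for 44 hours at 28 °C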
Cl transport mod: modulators of human KCC2 chloride dependent transport; AID 1456; B-score of Tl+ flux slope (higher = more flux/activation; lower = inhibition) at 10 µM; Q9H2X9; KCC2 cells, thallium flux FluoZin-2 fluorescence; 190,000 compounds, 2.2% hits;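 active means thallium flux slope and its plate-corrected score both differing from the plate sample mean at a set confidence after two filtering rounds, in either direction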;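 further: slope of fluorescence scaled to starting intensity during 10 to 20 s after thallium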
WT yeast gro inh: growth inhibition of WT yeast, mitochondrial fusion screen; mitochondrial fusion phenotypic screen, WT strain; inhibition, % at 10 µM; 190,000 compounds, 2.1% hits; in the data active means inhibition above about 58%; tested in S. cerevisiae
ROMK primary: modulates human ROMK potassium channel activity. 130,000 compounds, 2% hits. AID 1918. B-score at 10 µM. P48048. Tet-inducible ROMK, thallium flux fluorescence; actives lie on both sides;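 active means signal ratio slope over the read window, or its plate-corrected B-score, at least 3 SD from the plate mean, either direction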;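 further: B-score of the F/F0 ratio slope over 7 to 12 s after thallium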
Target sequence (P48048 whole entry, looked up): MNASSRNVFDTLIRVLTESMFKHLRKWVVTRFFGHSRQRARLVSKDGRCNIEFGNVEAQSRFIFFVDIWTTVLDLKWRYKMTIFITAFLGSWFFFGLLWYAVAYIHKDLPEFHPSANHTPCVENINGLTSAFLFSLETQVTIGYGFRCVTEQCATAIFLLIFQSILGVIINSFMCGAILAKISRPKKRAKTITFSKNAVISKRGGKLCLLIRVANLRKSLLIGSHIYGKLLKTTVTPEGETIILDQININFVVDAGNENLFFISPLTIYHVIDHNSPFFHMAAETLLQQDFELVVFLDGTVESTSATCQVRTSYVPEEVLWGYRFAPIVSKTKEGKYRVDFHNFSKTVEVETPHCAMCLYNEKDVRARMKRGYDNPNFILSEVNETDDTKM
Active calls of the source: *; ? = inconclusive; / = no result given. An excerpt weighted towards active compounds, which were near 12% of everything screened.

SMILES	INS promoter inh	Ins promoter up	Lmaj promast	Cl transport mod	WT yeast gro inh	ROMK primary
CC1CC1C(=O)OCC(=O)Nc1ccc2[nH]c(=O)[nH]c2c1 (stereo not drawn)	18	-0.3	-4	0.51	-3	1
CCN(Cc1cc2cccc(C)c2[nH]c1=O)C(=O)c1ccccc1OC	/	-0.23	/	/	/	/
O=S(=O)(c1ccc(Cl)s1)N1CCN(C/C=C/c2ccccc2)CC1	/	-1.3	83*	/	42	0.6
O=Nc1c(O)n(Cc2ccccc2)c2ccccc12	/	0.08	/	-0.35	/	/
CN1C(=O)[C@@H]2[C@@H]3C[C@@H]([C@H]4ON=C(c5ccccc5OCC#N)[C@@H]34)[C@@H]2C1=O	/	0.9	/	-0.23	/	/
O=C(NN=c1c(=O)c2ccccc2c1=O)c1ccccc1	/	-0.23	-1	8.6*	9	0.2
Clc1cccc(OCCN2CCOCC2)c1	-59	-0.5	7	/	0	1.9
CC(=O)N1CCc2c(sc(NC(=O)c3ccc([N+](=O)[O-])o3)c2C#N)C1	-274	1.2	98*	-0.36	-1	-0.08
O=C(Cc1cc(=O)[nH][nH]1)N/N=C/C=C/c1ccccc1	0	0.93	72*	0.23	-5	/
Cc1noc(C)c1CSc1nnc(C)c(=O)[nH]1	78*	0.25	-3	-1.4	7	/
CCOC(=O)NC(CC(=O)O)c1ccc(OC)c(OC)c1 (stereo not drawn)	6	0.7	1	0.91	1	-0.84
O=C(NC(c1ccccc1)c1c(O)ccc2ccccc12)c1ccccc1Cl (stereo not drawn)	-47	-0.16	100*	-0.021	41	/
COC(=O)c1cc2c(ccn2-c2ccc(F)cc2)n1Cc1ccc(OC(C)=O)cc1	-27	-0.29	93*	-0.33	-12	-0.014
O=C(c1ccccc1)c1ccccc1C(=O)N1CCOCC1	90*	-0.84	-4	0.73	1	/
COc1ccc2c(c1)c(C(O)CN1CCN(Cc3ccc4c(c3)OCO4)CC1)c(C)n2C (stereo not drawn)	-223	0.24	12	-0.32	0	/
Cc1ccc(C(c2nnnn2CC2CCCO2)N2CCN(c3cccc(C)c3C)CC2)cc1 (stereo not drawn)	-45	-1.3	59*	-0.98	60*	/
O=C(O/N=C\c1ccc(N2CCOCC2)c([N+](=O)[O-])c1)c1ccccc1Cl	/	0.1	-1	0.071	1	-0.12
S=c1[nH]nc(-c2ccc3ccccc3n2)n1-c1ccc2ncccc2c1	-25	-0.46	88*	0.059	17	0.2
CCc1cccc(C)c1N1C(=O)CC(C)(C)CC1=O	/	-0.06	/	0.087	/	0.22
O=C(NCCN1C(=O)S/C(=C\c2ccc(F)cc2)C1=O)C1CCN(S(=O)(=O)c2cccs2)CC1	-41	-0.03	21	-0.29	-5	-0.2
CC1=NN(c2ccccc2)C(=O)/C1=C\C=C\c1ccccc1	/	-0.84	/	-0.34	/	/
O=S(=O)(NCC(c1cccnc1)N1CCN(c2ccc(F)cc2)CC1)c1ccccc1 (stereo not drawn)	-44	/	92*	1	/	-1.1
O=C(NNc1cc(N2CCOCC2)nc(N2CCOCC2)n1)C12CC3CC(CC(C3)C1)C2	-15	-0.76	-1	-1.5	13	-0.023
NS(=O)(=O)c1ccc(NNC(=O)c2ccccc2C(=O)O)cc1	/	0.85	/	-0.44	/	0.45
C/C(=N\Nc1ncc(Cl)cc1Cl)c1ccccn1	/	?	100*	2.8	83	-2.9
SMILES	INS promoter inh	Ins promoter up	Lmaj promast	Cl transport mod	WT yeast gro inh	ROMK primary
O=C(NCc1cccc(Cl)c1)c1cccnc1	3	2.1	-1	-1.1	-8	0.64
CCCn1c(=O)c2ccccc2n2c(SCC(=O)c3cc(C)n(CC4CCCO4)c3C)nnc12 (stereo not drawn)	/	-0.31	/	/	/	/
N#CCc1ccc(NS(=O)(=O)c2ccc(C3CCCCC3)cc2)cc1	/	0.07	8	0.73	62*	-0.0075
O=C(COc1ccc([N+](=O)[O-])cc1)Nc1ccc(CN2CCOCC2)cc1	/	-0.17	63*	0.14	5	-0.29
C=C(C)c1cccc(C(C)(C)NC(=O)Nc2ccc(Cl)cn2)c1	/	-0.59	23	-0.76	74*	/
Cc1nc(NC(=O)c2ccccc2)sc1-c1csc(NCCc2ccccc2)n1	?	-1	100*	/	21	/
COc1cccc(C(=O)CSc2nnc(COc3cccc4cccnc34)o2)c1	-87	0.48	-5	-3.5	-3	0.63
COc1ccc(CCNS(=O)(=O)c2ccc3c(c2)CCN3C(=O)C2CC2)cc1OC	-81	-1.3	6	/	9	-0.86
CN(C)S(=O)(=O)c1cccc(NC(=S)Nc2cc(Cl)cc(Cl)c2)c1	-2	0.04	8	-1	57	0.63
C=CCNC(=S)N1CCN(c2ccccc2Cl)CC1	/	/	/	-1	/	/
O=C(COC(=O)/C=C/c1ccc(Cl)cc1)Nc1ccccc1	/	0.52	-6	0.013	-6	-0.025
CCOC(=O)c1ccc(NC(=S)N(CCN2CCCCCC2)Cc2ccco2)cc1	/	-1.5	95*	1.6	26	-0.69
CCOC(=O)c1cccc(NC(=O)CSc2nnc(-c3cccnc3)n2C)c1	-37	-0.02	2	/	-3	/
C=CCNC(=S)NNC(=O)c1cc(C)nc2ccccc12	15	-0.19	-3	/	16	0
OCCNCc1cc(Br)ccc1OCc1ccc(Cl)cc1	6	-0.3	93*	0.0053	3	/
Cn1cnc([N+](=O)[O-])c1Oc1cccc2ccccc12	56	-0.24	73*	-1.5	2	-0.65
Cc1ccc2ncnc(Nc3ccccc3)c2c1	36	-0.35	65*	-0.26	4	-0.92
O=C(Cn1c(COc2ccccc2)nc2ccccc21)Nc1cc(Cl)cc(Cl)c1	-11	-0.06	-5	0.091	7	-0.31
CCc1c(C(=O)Nc2nnc(C3CC3)s2)csc1C	57	0.51	-8	-0.22	16	/
Cc1[nH]n(-c2ccccc2)c(=O)c1C(c1ccc(O)c([N+](=O)[O-])c1)c1c(C)[nH]n(-c2ccccc2)c1=O	77*	/	-4	-0.62	/	/
COc1ccc(-c2nnc(SCc3nnc(-c4cccs4)o3)n2CC2CCCO2)cc1 (stereo not drawn)	-6	0.41	-3	-0.44	-6	-0.25
CCN(CC)c1ccc2ccc(=O)oc2c1	/	-0.44	-7	-0.76	-22	-0.19
Cc1ccc(-n2nnnc2C(Cl)(Cl)c2nnnn2-c2ccc(C)cc2)cc1	/	0.93	9	0.25	95*	0.48
